The results in this text go back to PubChem BioAssay (NCATS).

The structures appear in SMILES notation. Values without a mark were called inactive. Calls of active or inactive are those of the source. Calls follow the shape of the dose curve; as a rule, active = well fitted activation curve with a large enough effect; inconclusive = small, poorly fitted or top-dose-only effect; inactive = flat fitted curve, though single readings scatter.

This assay can be described thus: Confirmation and Secondary Assay for Modulators of Hemoglobin Beta Chain Splicing at IVS2 705 locus (AID 930).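 Also: HeLa cells stably expressing the EGFP-705 splicing reporter; GFP fluorescence per well restored by corrected splicing of the IVS2-705 intron in EGFP; % of control where 0% means no effect.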 To be noted: HeLa EGFP-705 splicing reporter, GFP fluorescence, 48 h; series mostly up to 46.1 µM; activation: at the top concentration. The gist of the method: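 HeLa EGFP-705 reporter; 500 cells/well, o/n 37C 5% CO2; cpd 2 d; 488 ex/500-520 em laser scan; total peak GFP intensity/well. Ref: 500 nM […] antisense PNA.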
With `C[N+]12CCC(CC1)C(OC(=O)C(O)(c1ccccc1)c1ccccc1)C2` (configuration not stated), the “activation” value was 0.101%.
On the same count and under the same terms, then `O=C1C(O)=C(O)C(=O)C(O)=C1O`, with 0.88%.
Turning to `CCCc1ncc(C[n+]2ccccc2C)c(N)n1`, the “activation” value was -0.824%.
Same read-out and setting: as for `Nc1ccc(S(=O)(=O)Nc2cnc3ccccc3n2)cc1`, the figure is 1.9% [at 38.3 µM]; as for `Nc1ccc(C(=O)NCC(=O)O)cc1`, -1.05%.
On the same count and under the same terms, as for `OCCOCCN1CCN(C2=Nc3ccccc3Sc3ccccc32)CC1`, the figure is 0.159% [at 38.3 µM]; as for `CCN(CC)CCNC(=O)c1cc(Br)c(N)cc1OC`, -1.03%.
The same measure, in the same setting: as for `CNCCc1ccccn1`, the figure is 2.31% [at 38.3 µM].
For the compound `CN(C)CCOC(c1ccc(Cl)cc1)c1ccccn1` (configuration not stated), the “activation” value was -0.0244%.
Take `CN(C)C(=O)Nc1ccc(Cl)c(Cl)c1`: the “activation” value was 2.49% [at 38.3 µM].
For `CCN1CCCC(OC(=O)C(c2ccccc2)c2ccccc2)C1` (configuration not stated), the “activation” value was 1.02%.
On the same count and under the same terms, then `CCOC(=O)[C@H](CCc1ccccc1)N[C@@H](C)C(=O)N1[C@H](C(=O)O)C[C@H]2CCCC[C@@H]21`, with 1.38%; and `CC(C(=O)O)c1cccc(Oc2ccccc2)c1` (configuration not stated), with 3.05%.
As to `CC(=O)NCCCCCC(=O)O`, the “activation” value was 2.09%.
Same read-out and setting: as for `CC(C)NCC(O)c1ccc2ccccc2c1` (configuration not stated), the figure is 0.392%.
For `CCCCCN=C(N)N/N=C/c1c[nH]c2ccc(OC)cc12`, the compound was classed as inactive.
Regarding `CN(C)CCOC(=O)C(c1ccccc1)C1(O)CCCC1` (configuration not stated), the “activation” value is 1.52%.
On the same count and under the same terms, then `Cc1cc(C)cc(OCC2CNC(=O)O2)c1` (configuration not stated), with -0.668%; and `COc1cc(N)c(Cl)cc1C(=O)NC1CCN(Cc2ccccc2)CC1`, with -0.532%; and `CCN(CC)CCOc1ccc2c(c1)C(=O)c1cc(OCCN(CC)CC)ccc1-2`, with 0.727%.
On to `O=C1C(CCS(=O)c2ccccc2)C(=O)N(c2ccccc2)N1c1ccccc1` (configuration not stated), for which the “activation” value is 0.214%.
Still for that read-out and setting: as for `CCCCC(CC)CN1CN(CC(CC)CCCC)CC(C)(N)C1` (configuration not stated), the figure is 1.51%.
The same measure, in the same setting: then `COc1cc(C(=O)NCc2ccc(OCCN(C)C)cc2)cc(OC)c1OC`, with 0.332%.
Same read-out and setting: then `CCOC(=O)c1ccc(N)cc1`, with 2.61%; and `COC(=O)C(c1ccccc1Cl)N1CCc2sccc2C1` (configuration not stated), with 1.17%.
As to `O=C1C(=O)c2ccccc2C(O)=C1C1CCC(c2ccc(Cl)cc2)CC1` (configuration not stated), the “activation” value was 0.366%.
As to `Cc1cc(-c2ccccc2)nnc1NCCN1CCOCC1`, the “activation” value is 0.82%.
On the same count and under the same terms, then `COc1ccc(CN(CCN(C)C)c2ncccn2)cc1`, with 0.772%; and `O=C(CCCN1CC=C(n2c(=O)[nH]c3ccccc32)CC1)c1ccc(F)cc1`, with 2.92%.
For `O=C(O)CCNC(=O)c1ccccc1`, the “activation” value is 0.441%.
Same read-out and setting: as for `O=C(O)CCC(=O)Nc1ccc(S(=O)(=O)Nc2nccs2)cc1`, the figure is 1.5%; as for `CC(=O)Nc1ccc(S(=O)(=O)Nc2ccc([N+](=O)[O-])cc2)cc1`, 0.527%.
